Laboratory results published in PubChem BioAssay (NCATS).
Results filed as inconclusive are left out. Active and inactive are the calls of the source. Calls follow the shape of the dose curve; as a rule, active = well fitted inhibition curve with a large enough effect; inconclusive = small, poorly fitted or top-dose-only effect; inactive = flat fitted curve, though single readings scatter.
% is scaled to controls: 0 for no effect and ±100 for the full control effect; potency is read from the fitted curve at half-maximal effect.

These compounds were tested on HEK293T (assay: qHTS assay to identify novel small-molecules to repurpose for Merkel cell carcinoma treatment (AID 1296009; also: nearly all actives have a fitted effect of over 60% in size)). Conditions: MCC and control cell lines, CellTiter-Glo viability, 72 h; at 44.8 µM (top of the series) unless noted.
Procedure, shortened: (§1)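 Cells were incubated with compound for 72 hr at 37 degree celsius before CellTiter-Glo addition. Luminescence was normalized with no-cell wells as full cytotoxicity and DMSO as baseline.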
For `COc1cc(O)c2c(c1)C1=C[C@H](O)[C@@H](O)C[C@]1(C)OC2=O`, the outcome was “inactive”. In the case of `COC1/C=C/C(C)(O)C(SCC(N)C(=O)O)CC(=O)OC(C)C(C)CC/C=C/1C` (configuration not stated), the outcome is reported as “inactive [at 17.4 µM]”. `O=C(N/N=C/c1ccc(O)c(O)c1)c1cc2ccccc2cc1O` was tested, and the outcome was “inactive [at 17.4 µM]”. In the case of `COc1ccc(-n2[nH]c(=O)c3[nH]c4cc(Cl)ccc4c(=O)c3c2=O)c(C)c1`, the outcome is reported as “inactive”. For `CCNC(=O)Nc1ncc(-c2cc(-c3c(C)cc(OC)cc3C)nc(-c3cnccn3)n2)s1`, the outcome was “inactive”. With `O=C(CO)[C@@H](O)[C@H](O[C@@H]1O[C@H](CO)[C@H](O)[C@H](O)[C@H]1O)[C@H](O)CO` the outcome was “inactive”. In the case of `CCN(Cc1cccnc1)C(=O)CN(c1ccc(OC)nc1)S(=O)(=O)c1ccccc1C`, the outcome is reported as “inactive”. `Cn1cc(-c2ccc3nnc(Sc4ccc5nn(C)cc5c4)n3n2)cn1` was tested, and the outcome was “inactive”. `Cc1ccccc1NC(=O)Nc1ccc(CC(=O)N(C)[C@@H](CC(C)C)C(=O)NCC[C@H](NC(=O)[C@@H]2CCCN2S(=O)(=O)c2cc(Cl)cc(Cl)c2)C(=O)O)cc1` was tested, and the outcome was “inactive [at 17.4 µM]”. With `C[C@@H]1CCC2C(C)(C)[C@H](O)CC[C@]2(C)[C@@]12Cc1c(O)cc3c(c1O2)CN([C@@H](CCC(=O)O)C(=O)O)C3=O` (some centres not stated) the outcome was “inactive [at 17.4 µM]”. For `CCOCCOC(=O)/C=C/c1ccc(OC)cc1`, the outcome was “inactive”. With `CC1CCCCN1S(=O)(=O)c1ccc(N2CCCC2=O)cc1` (configuration not stated) the outcome was “inactive”. `Cc1ccc(-c2c(C(=O)CF)n(CCCO)c3ncnc(N)c23)cc1` was tested, and the outcome was “inactive”. For `COC(=O)CC(C)(O)CC(=O)OCc1ccc(O[C@@H]2O[C@H](CO)[C@@H](O)[C@H](O)[C@H]2O)cc1` (some centres not stated), the outcome was “inactive [at 17.4 µM]”. `Cc1cccc(-c2[nH]c(Cc3cccc(C(N)=O)c3)nc2-c2ccc3nccnc3c2)n1` was tested, and the outcome was “inactive”. With `c1ccc(-c2csc(N3CCOCC3)n2)cc1` the outcome was “inactive”. For `C=C1C[C@@]23CCC4[C@@](C)(CCC[C@@]4(C)C(=O)OC)C2CC[C@@H]1C3` (some centres not stated), the outcome was “inactive”. For `CC(C)N(CCCCOCC(=O)NS(C)(=O)=O)c1cnc(-c2ccccc2)c(-c2ccccc2)n1`, the outcome was “inactive”.

What follows are compounds tested on MCC-13 in the same assay as above. Conditions: MCC and control cell lines, CellTiter-Glo viability, 72 h; series mostly up to 46 µM; activity change, negative = cytotoxicity: at the top concentration.
Procedure, shortened: as §1
For `O=C(O)c1ccccc1NCCc1ccccc1`, the “activity change, negative = cytotoxicity” value was -5.08% (inactive). With `CCC(C(=O)O)c1ccc(N2Cc3ccccc3C2=O)cc1` (configuration not stated) the “activity change, negative = cytotoxicity” value was 3.34% (inactive). For `CCOCCOC(=O)/C=C/c1ccc(OC)cc1`, the “activity change, negative = cytotoxicity” value was 9.08% (inactive). `O=C(O)c1c(O)c(-c2ccccc2)nc2ccccc12` was tested, and the “activity change, negative = cytotoxicity” value was -2.39% (inactive).

These compounds were tested on MCC-26 in the same assay as above. Conditions: MCC and control cell lines, CellTiter-Glo viability, 72 h; series mostly up to 46 µM; activity change, negative = cytotoxicity: at the top concentration.
Procedure, shortened: as §1
With `O=C(O)c1ccccc1NCCc1ccccc1` the “activity change, negative = cytotoxicity” value was 7.57% (inactive). For `CCC(C(=O)O)c1ccc(N2Cc3ccccc3C2=O)cc1` (configuration not stated), the “activity change, negative = cytotoxicity” value was 2.07% (inactive). In the case of `CCOCCOC(=O)/C=C/c1ccc(OC)cc1`, the “activity change, negative = cytotoxicity” value is reported as 0.869% (inactive). With `O=C(O)c1c(O)c(-c2ccccc2)nc2ccccc12` the “activity change, negative = cytotoxicity” value was -1.05% (inactive). `Nc1ccccc1N` was tested, and the “activity change, negative = cytotoxicity” value was -2.26% [at 92.7 µM] (inactive).

The compounds below were run on MKL-1 in the same assay as above. Conditions: MCC and control cell lines, CellTiter-Glo viability, 72 h; series mostly up to 46 µM; activity change, negative = cytotoxicity: at the top concentration.
Procedure, shortened: as §1
For `O=C(O)c1ccccc1NCCc1ccccc1`, the “activity change, negative = cytotoxicity” value was 4.86% (inactive). In the case of `Cc1ccc(N)cc1O`, the Potency is reported as 6.11 µM (active). In the case of `CCC(C(=O)O)c1ccc(N2Cc3ccccc3C2=O)cc1` (configuration not stated), the “activity change, negative = cytotoxicity” value is reported as -1.26% (inactive). In the case of `CCOCCOC(=O)/C=C/c1ccc(OC)cc1`, the “activity change, negative = cytotoxicity” value is reported as -3.75% (inactive). For `O=C(O)c1c(O)c(-c2ccccc2)nc2ccccc12`, the “activity change, negative = cytotoxicity” value was 0.0265% (inactive).

These compounds were tested on MKL-2 in the same assay as above. Conditions: MCC and control cell lines, CellTiter-Glo viability, 72 h; series mostly up to 46 µM; activity change, negative = cytotoxicity: at the top concentration.
Procedure, shortened: as §1
With `O=C(O)c1ccccc1NCCc1ccccc1` the “activity change, negative = cytotoxicity” value was -17.9% (inactive). With `Cc1ccc(N)cc1O` the Potency was 6.11 µM (active). In the case of `CCC(C(=O)O)c1ccc(N2Cc3ccccc3C2=O)cc1` (configuration not stated), the “activity change, negative = cytotoxicity” value is reported as 14.1% (inactive). `CCOCCOC(=O)/C=C/c1ccc(OC)cc1` was tested, and the “activity change, negative = cytotoxicity” value was 11.7% (inactive). With `O=C(O)c1c(O)c(-c2ccccc2)nc2ccccc12` the “activity change, negative = cytotoxicity” value was -2.45% (inactive).
